Source: PubChem BioAssay AID1347147 (National Center for Advancing Translational Sciences (NCATS), 2019)
Inconclusive results are not listed. Where a call stands in place of a potency, no number is given. Activity calls are given as the source filed them. Calls follow the shape of the dose curve; as a rule, active = well fitted inhibition curve with a large enough effect; inconclusive = small, poorly fitted or top-dose-only effect; inactive = no such curve, though single readings can be large or run the other way.

Each compound was assayed against N-terminal Xaa-Pro-Lys N-methyltransferase 1 (Homo sapiens) (UniProt Q9BV86) (assay: qHTS Assay for Inhibitors of N-terminal methyltransferase 1 (NTMT1): MTaseGlo Confirmatory Screen, Round 2). Conditions: NTMT1 enzyme, MTase-Glo SAH luminescence; series mostly up to 57.4 µM.
Chain of N-terminal Xaa-Pro-Lys N-methyltransferase 1 (Homo sapiens) (Q9BV86 whole entry, looked up): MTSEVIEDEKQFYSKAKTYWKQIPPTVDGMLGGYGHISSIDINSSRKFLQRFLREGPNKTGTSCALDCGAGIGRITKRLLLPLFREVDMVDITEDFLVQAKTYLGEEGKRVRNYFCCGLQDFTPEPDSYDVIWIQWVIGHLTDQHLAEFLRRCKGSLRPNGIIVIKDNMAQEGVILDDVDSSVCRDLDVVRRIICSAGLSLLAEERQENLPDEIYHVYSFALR
Outline: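 NTMT1 (125 nM) with 100 µM SAM was preincubated ~15 min with compound, then 1 µM SPKRIA peptide was added for 30 min at RT. SAH was detected by MTase-Glo luminescence, normalized to no-enzyme and DMSO controls, and fitted to a 4-parameter Hill equation.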

| SMILES | Potency |
| --- | --- |
| Nc1nc(Cl)nc2c1ncn2[C@@H]1O[C@H](CO)[C@@H](O)[C@@H]1F | inactive |
| CSc1ccc2c(c1)N(CCC1CCCCN1C)c1ccccc1S2 (stereo not given) | inactive |
| COC(=O)[C@@H]1[C@H]2C[C@H]3c4[nH]c5ccccc5c4CCN3C[C@@H]2CC[C@@H]1O | inactive |
| N#C/C(=C\c1ccc(O)c(O)c1)C(=O)NCCc1ccccc1 | inactive |
| O=c1c(-c2ccc(O)cc2)coc2cc(O)cc(O)c12 | inactive |
| O=C(O)Cc1ccc(O)c(O)c1 | inactive |
| CCCCNc1ccc(C(=O)OCCN(C)C)cc1 | inactive |
| CCNC(=O)[C@H]1O[C@H](n2cnc3c(N)nc(NCCc4ccc(CCC(=O)O)cc4)nc32)[C@@H](O)[C@@H]1O | inactive |
| Oc1cc2c(cc1O)CN(C(=S)NCCc1ccc(Cl)cc1)CCC2 | inactive |
| COc1cc2c(NC3CCN(CC4CCCCC4)CC3)nc(N3CCCCC3)nc2cc1OCCCN1CCCCC1 | inactive |
| Nc1nc(=S)c2ncn([C@@H]3O[C@H](CO)[C@@H](O)[C@H]3O)c2[nH]1 | inactive |
| Cc1[nH]c(=O)c(C#N)cc1-c1ccc2nccn2c1 | inactive |
| CN(C)CCCN1c2ccccc2Sc2ccccc21 | inactive |
| COC(=O)C1=C(C)NC(C)=C(C(=O)OC)C1c1ccccc1[N+](=O)[O-] | inactive |
| CC#C[C@]1(O)CC[C@H]2[C@@H]3CCC4=CC(=O)CCC4=C3[C@@H](c3ccc(N(C)C)cc3)C[C@@]21C | inactive |
| Oc1ccccc1O | inactive |
| O=C1Cc2c([nH]c3ccc(Br)cc23)-c2ccccc2N1 | inactive |
| NCCc1ccc(O)c(O)c1 | inactive |
| NC[C@@H]1O[C@H](C23CC4CC(CC(C4)C2)C3)Cc2c1ccc(O)c2O | inactive |
| O=[N+]([O-])c1ccc2c(c1)S(=O)(=O)C=C2 | inactive |
